Experiments:
[1] = target: T1, ETS1 (UniProt P14921); test: ETS1 binding intensity (PBM fluorescence), ETS1 alone (arbitrary fluorescence units); higher = stronger binding; conditions: ETS1 concentration 1 nM; RUNX1 concentration 0 nM
T1 sequence: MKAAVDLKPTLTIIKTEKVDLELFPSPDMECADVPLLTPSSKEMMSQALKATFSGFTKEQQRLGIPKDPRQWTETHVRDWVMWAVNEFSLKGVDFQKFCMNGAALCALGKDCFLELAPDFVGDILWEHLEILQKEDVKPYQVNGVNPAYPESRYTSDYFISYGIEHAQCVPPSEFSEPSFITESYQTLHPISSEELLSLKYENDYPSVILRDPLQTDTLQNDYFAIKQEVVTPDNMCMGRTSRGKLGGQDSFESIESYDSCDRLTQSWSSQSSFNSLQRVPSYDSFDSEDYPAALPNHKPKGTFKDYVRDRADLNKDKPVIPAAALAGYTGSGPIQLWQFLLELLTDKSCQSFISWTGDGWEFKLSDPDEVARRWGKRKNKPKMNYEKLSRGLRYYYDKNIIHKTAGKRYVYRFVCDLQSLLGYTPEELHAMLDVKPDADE

[2] = target: RUNX1 (UniProt Q01196); test: RUNX1 binding intensity (PBM fluorescence), RUNX1 alone (arbitrary fluorescence units); higher = stronger binding; conditions: RUNX1 concentration 2 nM; ETS1 concentration 0 nM
Sequence of RUNX1 (Q01196 whole entry): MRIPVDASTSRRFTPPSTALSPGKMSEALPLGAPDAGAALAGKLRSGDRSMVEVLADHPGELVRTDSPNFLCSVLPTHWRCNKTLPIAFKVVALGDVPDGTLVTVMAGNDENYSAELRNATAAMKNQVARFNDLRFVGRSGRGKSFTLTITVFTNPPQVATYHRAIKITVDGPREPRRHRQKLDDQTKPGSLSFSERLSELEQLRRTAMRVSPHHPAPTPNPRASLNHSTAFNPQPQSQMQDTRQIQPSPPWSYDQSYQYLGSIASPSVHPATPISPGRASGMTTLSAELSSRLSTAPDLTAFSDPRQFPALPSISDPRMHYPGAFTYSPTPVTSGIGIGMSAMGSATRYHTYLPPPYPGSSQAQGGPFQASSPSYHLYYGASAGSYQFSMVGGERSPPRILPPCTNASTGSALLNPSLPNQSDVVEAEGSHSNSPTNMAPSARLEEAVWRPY
Protocol: (§1)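 Cooperative gcPBM on 36-bp genomic probes with neighbouring ETS1 and RUNX1 sites. Recombinant human RUNX1 (2 nM) was incubated alone or with ETS1 (25 nM) and detected with anti-RUNX1 antibody plus Alexa488 secondary. Values are medians over 4 replicate spots; the RUNX1+ETS1 data were normalised to the RUNX1-only data. The probes sit in constant array flanks that are not printed.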

[3] = target: T1, ETS1; test: ETS1 binding intensity (PBM fluorescence) in presence of RUNX1, normalised to ETS1-only experiment (arbitrary fluorescence units); higher = stronger binding; conditions: ETS1 concentration 1 nM; RUNX1 concentration 25 nM
[4] = target: RUNX1 (UniProt Q01196); test: RUNX1 binding intensity (PBM fluorescence) in presence of ETS1, normalised to RUNX1-only experiment (arbitrary fluorescence units); higher = stronger binding; conditions: RUNX1 concentration 2 nM; ETS1 concentration 25 nM
Protocol: as §1
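For RUNX1 binding intensity (PBM fluorescence) in presence of ETS1, normalised to RUNX1-only experiment in this document: Full-length recombinant human ETS1 or RUNX1 bound to double-stranded 36-bp genomic probes on microarrays, detected by protein-specific primary antibody and Alexa488 secondary, spot fluorescence as median of four replicate spots.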
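For RUNX1 binding intensity (PBM fluorescence), RUNX1 alone in this document: Full-length recombinant human RUNX1 bound to double-stranded 36-bp genomic probes on a high-density microarray, scored as Alexa488 fluorescence per spot via anti-RUNX1 antibody, median of four replicate spots.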

Sequence: CGGCCTCTTCCGGTCACCTGGCCCGTCGCGGTCCCG
- ETS1 binding intensity [1]: 1800
- RUNX1 binding intensity [2]: 1040
- ETS1 binding intensity [3]: 1520
- RUNX1 binding intensity [4]: 2290

Sequence: AGTGGCTACCACTTCCTTCTCTTACCACAGTTCCTT
- ETS1 binding intensity [1]: 442
- RUNX1 binding intensity [2]: 1550
- ETS1 binding intensity [3]: 607
- RUNX1 binding intensity [4]: 4520

Sequence: AGCCACGGACTTCCGCCTACAGGTCGCCGCAGGTCC
- ETS1 binding intensity [1]: 701
- RUNX1 binding intensity [2]: 756
- ETS1 binding intensity [3]: 882
- RUNX1 binding intensity [4]: 1700

Sequence: GGACCCAGCAGAGGATGTGGTTACAGGGCCATGATA
- ETS1 binding intensity [1]: 720
- RUNX1 binding intensity [2]: 836
- ETS1 binding intensity [3]: 5450
- RUNX1 binding intensity [4]: 2170

Sequence: GAAATGAAGGCCGGATGTCAGTAACCACAAACGAGC
- ETS1 binding intensity [1]: 7620
- RUNX1 binding intensity [2]: 1040
- ETS1 binding intensity [3]: 47500
- RUNX1 binding intensity [4]: 11000

Sequence: ATTCCTAGAGAGGAAATGCGGGCTCAGGGTGTCGGC
- ETS1 binding intensity [1]: 1550
- RUNX1 binding intensity [2]: 754
- ETS1 binding intensity [3]: 1560
- RUNX1 binding intensity [4]: 897

Sequence: TTTGTGCCCCAACTTCCTCTGTGGCTTTTGGGTGGG
- ETS1 binding intensity [1]: 650
- RUNX1 binding intensity [2]: 898
- ETS1 binding intensity [3]: 969
- RUNX1 binding intensity [4]: 1480

Sequence: GCTCGGAAATACCAATATTGGGCTGTGGTATTTGAA
- ETS1 binding intensity [1]: 412
- RUNX1 binding intensity [2]: 911
- ETS1 binding intensity [3]: 626
- RUNX1 binding intensity [4]: 953

Sequence: GAAGGCGGTTCCGGTTCGCGGCGGTTCCCGGGTTTT
- ETS1 binding intensity [1]: 515
- RUNX1 binding intensity [2]: 794
- ETS1 binding intensity [3]: 466
- RUNX1 binding intensity [4]: 1820

Sequence: GATGCTTGTTCAGGATGCGGTTTCTTGCAGCAAGTT
- ETS1 binding intensity [1]: 674
- RUNX1 binding intensity [2]: 3420
- ETS1 binding intensity [3]: 2380
- RUNX1 binding intensity [4]: 5090

Sequence: TGTGTAAGAGGAAACACCAAAACCACAAATATGAAA
- ETS1 binding intensity [1]: 736
- RUNX1 binding intensity [2]: 2080
- ETS1 binding intensity [3]: 3280
- RUNX1 binding intensity [4]: 3530

Sequence: CTGCAGATGCATTTCCTTTTTGTGGTAGCAAGCGTG
- ETS1 binding intensity [1]: 570
- RUNX1 binding intensity [2]: 805
- ETS1 binding intensity [3]: 932
- RUNX1 binding intensity [4]: 1470

Sequence: GTTTCATGTTAAGTAGGATGTGGTCAGTTAGCTTCG
- ETS1 binding intensity [1]: 851
- RUNX1 binding intensity [2]: 1120
- ETS1 binding intensity [3]: 5410
- RUNX1 binding intensity [4]: 1290

Sequence: AGCCTGGCCTCGGCAGGATGTGGGTGTAGGTCATGC
- ETS1 binding intensity [1]: 4780
- RUNX1 binding intensity [2]: 732
- ETS1 binding intensity [3]: 7380
- RUNX1 binding intensity [4]: 999

Sequence: ACCTTCGCCGGATGCTGTGGCTGAAACCACAGCATT
- ETS1 binding intensity [1]: 2480
- RUNX1 binding intensity [2]: 994
- ETS1 binding intensity [3]: 13300
- RUNX1 binding intensity [4]: 1980

Sequence: AACAGCTTCCGGCACGGGGGCTGTGGTTGTGTTGGA
- ETS1 binding intensity [1]: 670
- RUNX1 binding intensity [2]: 790
- ETS1 binding intensity [3]: 1130
- RUNX1 binding intensity [4]: 1530

Sequence: CCCTTCGCTTCCGCTCCGCGTTCCCACAATGCAGTG
- ETS1 binding intensity [1]: 884
- RUNX1 binding intensity [2]: 1600
- ETS1 binding intensity [3]: 1090
- RUNX1 binding intensity [4]: 3700

Sequence: GAAATGAGAGAACGGAAACCACAAGTCAAGGGGCTT
- ETS1 binding intensity [1]: 1460
- RUNX1 binding intensity [2]: 3620
- ETS1 binding intensity [3]: 2790
- RUNX1 binding intensity [4]: 4480

Sequence: ACACCTCAGGCAGGATGTGGTAGGGGTTGCCCCAGA
- ETS1 binding intensity [1]: 3730
- RUNX1 binding intensity [2]: 1020
- ETS1 binding intensity [3]: 6810
- RUNX1 binding intensity [4]: 2700

Sequence: TGGCTGTGTCCCGGAAGTGGTCATAAGCTGGGTCCC
- ETS1 binding intensity [1]: 8520
- RUNX1 binding intensity [2]: 730
- ETS1 binding intensity [3]: 9830
- RUNX1 binding intensity [4]: 2470

Sequence: GTGTGAAGGAAGTGTGAGATCAAACCACAGCTGGGT
- ETS1 binding intensity [1]: 457
- RUNX1 binding intensity [2]: 874
- ETS1 binding intensity [3]: 901
- RUNX1 binding intensity [4]: 947

Sequence: TGGGCTTTGCAGGAAGCTGTGGTTCACCTACAGCCT
- ETS1 binding intensity [1]: 1160
- RUNX1 binding intensity [2]: 692
- ETS1 binding intensity [3]: 2110
- RUNX1 binding intensity [4]: 866

Sequence: TATGTCTGACTTCCGCTCGTGGTTTCCATCTTAGCC
- ETS1 binding intensity [1]: 2870
- RUNX1 binding intensity [2]: 895
- ETS1 binding intensity [3]: 5230
- RUNX1 binding intensity [4]: 2850

Sequence: TAAAACACCAGGAAACTCTGTGGTGAGTGGGAGGTG
- ETS1 binding intensity [1]: 787
- RUNX1 binding intensity [2]: 1060
- ETS1 binding intensity [3]: 1220
- RUNX1 binding intensity [4]: 903

Sequence: CAGCGGAAGAAAGACCTGCCACCTCCACCACAAAGA
- ETS1 binding intensity [1]: 440
- RUNX1 binding intensity [2]: 1000
- ETS1 binding intensity [3]: 471
- RUNX1 binding intensity [4]: 925

Sequence: CTGGGGATGTGTGACACTCAGAGAAACCACAAGGTG
- ETS1 binding intensity [1]: 495
- RUNX1 binding intensity [2]: 1010
- ETS1 binding intensity [3]: 1390
- RUNX1 binding intensity [4]: 1140

Sequence: TGGACGTAACACTCAGGAAGTGGTCAACCTTGCTGC
- ETS1 binding intensity [1]: 2630
- RUNX1 binding intensity [2]: 820
- ETS1 binding intensity [3]: 5810
- RUNX1 binding intensity [4]: 1340

Sequence: GGTTTCGCTTCCGGGTTAGGCGGCCGCAGAAGCGTA
- ETS1 binding intensity [1]: 947
- RUNX1 binding intensity [2]: 790
- ETS1 binding intensity [3]: 1340
- RUNX1 binding intensity [4]: 1980

Sequence: TATGTGTTTTAGGCAGGATGTGGGTTTTAGTCTTTC
- ETS1 binding intensity [1]: 8060
- RUNX1 binding intensity [2]: 840
- ETS1 binding intensity [3]: 36400
- RUNX1 binding intensity [4]: 2200

Sequence: ACAGTCGCACCGGAAGCTGCCCGCGGTGTTGACACA
- ETS1 binding intensity [1]: 8580
- RUNX1 binding intensity [2]: 700
- ETS1 binding intensity [3]: 11300
- RUNX1 binding intensity [4]: 1360

Sequence: TCTTGAGGGTCAGGATGTGGTGAGGCCAGAGAAGGC
- ETS1 binding intensity [1]: 951
- RUNX1 binding intensity [2]: 808
- ETS1 binding intensity [3]: 2120
- RUNX1 binding intensity [4]: 1420

Sequence: CCTGCTGCTTCCGCCCGGAGTTGTTGTGGGCTCCAG
- ETS1 binding intensity [1]: 643
- RUNX1 binding intensity [2]: 806
- ETS1 binding intensity [3]: 661
- RUNX1 binding intensity [4]: 1870

Sequence: AGGTTGAAAGCACTTCCGCTGCGGCCCCCGTAGGAA
- ETS1 binding intensity [1]: 3040
- RUNX1 binding intensity [2]: 833
- ETS1 binding intensity [3]: 3460
- RUNX1 binding intensity [4]: 1520

Sequence: CCCTTGCCAGAGGAAGCCACTGCCACCGCAGAAGCA
- ETS1 binding intensity [1]: 417
- RUNX1 binding intensity [2]: 970
- ETS1 binding intensity [3]: 1740
- RUNX1 binding intensity [4]: 1080

Sequence: CATCAAGTATTTCCTCACGCAAGCAACCGCATCCAT
- ETS1 binding intensity [1]: 392
- RUNX1 binding intensity [2]: 1180
- ETS1 binding intensity [3]: 634
- RUNX1 binding intensity [4]: 1380

Sequence: GCTCAAGTACCGGAAAGGCCCGCAGAAAGAAGGGCA
- ETS1 binding intensity [1]: 1400
- RUNX1 binding intensity [2]: 748
- ETS1 binding intensity [3]: 1270
- RUNX1 binding intensity [4]: 1060

Sequence: GCTCATTTCCTGGCCGCTCCTGGGCTTCGCGGTGAG
- ETS1 binding intensity [1]: 498
- RUNX1 binding intensity [2]: 834
- ETS1 binding intensity [3]: 716
- RUNX1 binding intensity [4]: 1730

Reference: the supplement of paper PMC10681739
